Compound activity (PubChem BioAssay)
CYP2C19 act: increases human CYP2C19 enzyme activity. P33261. recombinant CYP2C19, luciferin-H EGE luminescence; hits give high values; 0 = fully inhibited enzyme, 1 = untreated enzyme. activation factor at 5 µM. 96,000 tested, under 10 active;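 active = activation factor of at least 2 at 5 µM in the primary screen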
PLAP activator: activators of human placental alkaline phosphatase; purified PLAP enzyme, luminescent substrate read-out; hits give high values; activation fold at 20 µM; AID 696; 96,000 compounds, 1.2% hits; P05187; in the data active = activation fold above about 2
Target sequence (P05187 whole entry, looked up): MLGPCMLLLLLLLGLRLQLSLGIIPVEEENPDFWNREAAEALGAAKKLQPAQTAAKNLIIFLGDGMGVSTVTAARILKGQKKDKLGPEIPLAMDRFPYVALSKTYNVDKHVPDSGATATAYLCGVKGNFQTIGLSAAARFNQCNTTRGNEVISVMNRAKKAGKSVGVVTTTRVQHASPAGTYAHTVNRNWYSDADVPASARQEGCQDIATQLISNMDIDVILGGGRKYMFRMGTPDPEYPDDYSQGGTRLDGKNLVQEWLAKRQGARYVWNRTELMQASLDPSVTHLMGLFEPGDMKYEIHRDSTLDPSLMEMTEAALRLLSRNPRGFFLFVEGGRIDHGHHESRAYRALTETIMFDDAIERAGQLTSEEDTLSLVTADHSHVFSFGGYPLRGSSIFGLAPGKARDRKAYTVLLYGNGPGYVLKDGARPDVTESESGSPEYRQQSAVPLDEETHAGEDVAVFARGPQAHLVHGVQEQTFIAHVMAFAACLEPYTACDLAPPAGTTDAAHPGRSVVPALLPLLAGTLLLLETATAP
CYP2C9 act: increases human cytochrome P450 2C9 activity. recombinant CYP2C9, luciferin-H conversion, luminescence; hits give high values; factor 1 = untreated enzyme, 0 = blocked. activation factor at 5 µM. 96,000 compounds, 1.4% hits. AID 1024;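 active = activation factor of 2 or more for CYP2C9 at a 5 µM dose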
CYP2C19 inhib: human CYP2C19 inhibition; P33261; CYP2C19 Supersomes, luciferin-H EGE luminescence, 30 min; inhibition, % at 5 µM; 96,000 compounds, 21% hits; AID 778;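 active = CYP2C19 inhibition above a set limit at 5 µM in the primary screen, cut at about 50% in these data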
CYP2C9 inhib: human CYP2C9 inhibition; P11712; CYP2C9 Supersomes, luciferin-H conversion, luminescence; inhibition, % at 5 µM; 96,000 compounds, 20% hits; AID 777;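 active = blocking of liver enzyme CYP2C9 beyond about 50% at 5 µM, limit read from the data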
Of the large screens only hits and unclear results are named; the others gave an inactive call. This is a sample that favours compounds with a hit; in the whole collection about 31% have one here.

CCc1nc(SCC(=O)N2CCN(c3ccccc3)CC2)c2oc3ccccc3c2n1	none
COc1ccccc1Nc1nnc(SCC(=O)N2CCCC2=O)s1	CYP2C9 act 2.7, CYP2C19 inhib 57
CCC(c1nnnn1C(C)(C)CC)N(CCN1CCOCC1)Cc1cc2cc(C)ccc2[nH]c1=O (stereo not given)	CYP2C19 inhib 82
N#CC1=C(N)Oc2c(ccc3ccccc23)C1c1cccs1 (stereo not given)	CYP2C9 inhib 54
O=C(Nc1cccnc1)c1ccc2c(c1)C(=O)N(Cc1cccnc1)C2=O	none
O=C(Cn1ncc2c(=O)oc3ccccc3c21)NCCC1=CCCCC1	CYP2C19 inhib 59
Cc1ccc(S(=O)(=O)N2CCCC(C(=O)NC3=NCCS3)C2)cc1 (stereo not given)	none
Cc1cc(N2C(=O)CC(N3CCN(C(c4ccccc4)c4ccccc4)CC3)C2=O)no1 (stereo not given)	CYP2C19 inhib 78, CYP2C9 inhib 98
CCn1c(SCC(=O)NCCc2ccccc2)nnc1-c1ccco1	none
Cc1ccccc1N(C)C(=O)c1coc(=O)c2ccccc12	none
COc1ccc(-c2nnc(SC(C)C(=O)Nc3nccs3)n2-c2ccccc2)cc1OC (stereo not given)	none
CCCCn1nnnc1NCc1ccc(N2CCCC2)cc1	CYP2C9 inhib 71.3
COc1ccc(N2CCN(C(=O)c3ccc(N4C(=O)NC5CC4(C)Oc4ccccc45)cc3)CC2)cc1 (stereo not given)	none
COc1ccc(NC(=O)CSc2c(C)nn(-c3nnc(C)c(=O)[nH]3)c2C)cc1	none
COC(=O)c1nnn(CC(=O)Nc2cccc(Cl)c2)c1C(=O)OC	CYP2C19 inhib 79.1, CYP2C9 inhib 70.5
COc1ccc(Nc2nc(NCc3ccco3)nc(N/N=C/c3ccccc3)n2)cc1	CYP2C9 inhib 61
O=C(c1ccc2nccnc2c1)N1CCN(Cc2ccc3c(c2)OCO3)CC1	none
CCN(CC)CCNC(=O)c1ccc2c(=O)n(CCc3ccccc3)c(=O)[nH]c2c1	none
CCCc1cc(=O)[nH]c(SCC(=O)N2CCC(C(=O)OCC)CC2)n1	none
CCCC(=O)N(Cc1cc2cc(C)ccc2[nH]c1=O)c1ccccc1OC	none
O=C(Nc1ccccc1)c1ccc(NCc2cccnc2)c(S(=O)(=O)N2CCOCC2)c1	CYP2C19 inhib 53.7, CYP2C9 inhib 55.9
CSc1ccc(Cl)c(C(=O)OCC(=O)NC2CC2)c1	none
Cc1ncc([N+](=O)[O-])n1CC(=O)NCc1ccccc1	none
COc1ccc(C)cc1NC(=O)C1CCN(S(=O)(=O)c2cccc3cccnc23)CC1	CYP2C9 act 2.7
Cc1ccc(N2C=Nc3ccc(C)c4nc(C)cc2c34)cc1	CYP2C19 inhib 68.1, CYP2C9 inhib 86.4
COc1ccc(NCc2nnc(SCC(=O)N3CCCc4ccccc43)n2C)cc1	none
Cc1ccc(N2C(=O)c3ccccc3C2Nc2cccnc2)nc1 (stereo not given)	none
Cc1ccc(-c2noc(CSc3nnc(Cc4ccccc4)n3-c3ccc(Cl)cc3)n2)cc1	CYP2C19 inhib 84, CYP2C9 inhib 84
O=C(O)C1C2CCC(O2)C1C(=O)NCc1ccncc1 (stereo not given)	none
COc1cc(-c2nnc(SCC(=O)N(Cc3ccccc3)C(C)(C)C)o2)cc(OC)c1OC	CYP2C19 inhib 85
O=C(C1CCCN(Cc2ccccc2)C1)N1CCc2ccccc2C1 (stereo not given)	none
CCOC(=O)c1ccc(NC(=S)NCC(O)c2ccccc2)cc1 (stereo not given)	none
Cc1ccc(Cl)cc1NC(=O)COC(=O)C12CC3CC(CC(C3)C1)C2	none
COCCOC(=O)c1c(C)oc2ccc(NS(=O)(=O)c3ccccc3)cc12	CYP2C19 inhib 63, CYP2C9 inhib 65
Cc1cc(Cn2ccnc2)c(C)cc1Cn1ccnc1	CYP2C19 inhib 97.1, CYP2C9 inhib 95.2
CCNc1nc(N2CCOCC2)nc(N(c2ccccc2)c2ccccc2)n1	none
COc1cc(/C=N/N2C(=O)CSC2=S)ccc1O	PLAP activator 2.2
O=C1c2ccccc2NC(c2ccc(Cl)cc2Cl)N1O (stereo not given)	none
Cc1ccc(S(=O)(=O)N2CCN(c3nc(C)c4c(c3C#N)CC(C)(C)OC4)CC2)cc1	CYP2C19 inhib 77, CYP2C9 inhib 83
Cc1ccccc1NC(=S)NCc1ccc2c(c1)OCO2	CYP2C19 inhib 89.6
Cc1cc(C)c2nc(N3CCC(C(=O)N4CCN(C(=O)c5ccco5)CC4)CC3)sc2c1	CYP2C19 inhib 52, CYP2C9 inhib 52
CN1C(=O)C(O)(CC(=O)c2ccncc2)c2ccccc21 (stereo not given)	none
Brc1ccc(-c2cnc3n2CCCC3)cc1	CYP2C19 inhib 50.4
CCc1nnc2n1N=C(c1ccc(-c3cc(Cl)ccc3Cl)o1)CS2	none
